In PubChem BioAssay (EPA / NIEHS):
Several values for one entry are separate records, joined by “and”; a condition that tells them apart may be missing. Equal values may be shown once. Results filed as inconclusive are left out. The source holds several records for some structures; these can differ, active in one and inactive in another. Activity calls are given as the source filed them. Rule for the calls, unless noted: active = hit-call score of the fitted dose curve at least 0.9, where 1 is the maximum; inconclusive = response in the unintended direction; inactive = score below 0.9.

Key:
[1] = read-out: Thyroid Hormone Responsive (THRSP), THRSP (gene 7069); assay: LTEA_HepaRG_THRSP: Life Technologies and Expression Analysis (LTEA) Assay for Thyroid Hormone Responsive (THRSP) using HepaRG (AID 2283536; active = hit-call score of the fitted dose curve at least 0.9, where 1 is the maximum; inactive = score below 0.9); conditions: mRNA level, 48 h; actives raise or lower the signal
Outline: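 THRSP transcript quantified by Fluidigm qRT-PCR against three housekeeping genes after 48 h chemical exposure of HepaRG cells in serum-free induction medium; eight-point half-log series, top 100 uM, 0.5% DMSO vehicle, duplicate wells.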

[2] = read-out: Cellular tumor antigen p53 (Homo sapiens) (UniProt P04637); assay: LTEA_HepaRG_TP53: Life Technologies and Expression Analysis (LTEA) Assay for Tumor Protein P53 (TP53) using HepaRG (AID 2283537; active = hit-call score of the fitted dose curve at least 0.9, where 1 is the maximum; inactive = score below 0.9); conditions: mRNA level, 48 h; actives raise or lower the signal
Outline: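 Read-out is TP53 transcript level by microfluidic qRT-PCR, normalised to three housekeeping genes and fitted bidirectionally against DMSO. Human HepaRG cells received compounds for 48 h, highest concentration 100 uM.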

[3] = read-out: UDP glucuronosyltransferase (UGT1A1), UGT1A1 (gene 54658); assay: LTEA_HepaRG_UGT1A1: Life Technologies and Expression Analysis (LTEA) Assay for UDP glucuronosyltransferase (UGT1A1) using HepaRG (AID 2283538; active = hit-call score of the fitted dose curve at least 0.9, where 1 is the maximum; inactive = score below 0.9); conditions: mRNA level, 48 h; actives raise or lower the signal
Outline: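 mRNA induction or loss of UGT1A1, by TaqMan qRT-PCR, in duplicate HepaRG wells after 48 h exposure to half-log dilutions topping at 100 uM; DMSO (0.5%) served as baseline.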

[4] = read-out: UDP glucuronosyltransferase (UGT1A6), UGT1A6 (gene 54578); assay: LTEA_HepaRG_UGT1A6: Life Technologies and Expression Analysis (LTEA) Assay for UDP glucuronosyltransferase (UGT1A6) using HepaRG (AID 2283539; active = hit-call score of the fitted dose curve at least 0.9, where 1 is the maximum; inactive = score below 0.9); conditions: mRNA level, 48 h; actives raise or lower the signal
Outline: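 HepaRG, 48 h post-plating switch to serum-free induction medium; chemical 48 h, 100 uM top, half-log x8, duplicate, 0.5% DMSO. Phenobarbital 1mM induction control. UGT1A6 mRNA by TaqMan qRT-PCR; gain/loss fit vs DMSO.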

[5] = LTEA_HepaRG_LDH_cytotoxicity: Cytotoxicity Assessment in the Life Technologies and Expression Analysis (LTEA) Assay (AID 2283563);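 for AC50: LDH activity released into spent culture medium as a marker of cell death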
Outline: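 Cells were thawed and plated for 48 h. Medium was then replaced with serum-free induction medium. Chemicals (8 half-log points, maximum 100 uM, 0.5% DMSO) were added in duplicate for 48 h, after which spent medium was assayed for LDH.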

[6] = TOX21_p53_BLA_p2_viability: Viability Assessment in the Tox21 HCT-116 p53 Agonism Beta-lactamase Assay, Phase 2 (AID 2283591);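 note: compound exposure lasted 16 h at 37 °C; actives lower the ATP signal meaning cytotoxicity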
Outline: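 Cytotoxicity readout: CellTiter-Glo ATP luminescence, 30 min at room temperature, after the beta-lactamase read. Cells were HCT116 exposed 16 h at 37C to compounds pin-transferred at 217-fold dilution from DMSO stocks.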

[7] = target: Cellular tumor antigen p53 (Homo sapiens) (UniProt P04637); assay: TOX21_p53_BLA_p2_ratio: Tox21 HCT-116 p53 Agonism Beta-lactamase Assay, Ratio, Phase 2 (AID 2283592)
Cellular tumor antigen p53 (Homo sapiens), sequence (P04637 whole entry, looked up): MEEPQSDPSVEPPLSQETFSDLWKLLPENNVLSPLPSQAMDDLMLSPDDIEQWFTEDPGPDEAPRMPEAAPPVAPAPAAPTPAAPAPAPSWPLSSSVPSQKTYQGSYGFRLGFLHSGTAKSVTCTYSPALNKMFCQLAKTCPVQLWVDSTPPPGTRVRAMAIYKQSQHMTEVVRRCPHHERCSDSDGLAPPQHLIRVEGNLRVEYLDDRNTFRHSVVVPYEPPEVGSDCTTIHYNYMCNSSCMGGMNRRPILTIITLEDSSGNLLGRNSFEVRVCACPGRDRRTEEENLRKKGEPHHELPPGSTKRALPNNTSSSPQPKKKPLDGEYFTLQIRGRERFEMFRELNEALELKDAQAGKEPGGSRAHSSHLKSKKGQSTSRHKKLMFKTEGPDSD
Outline: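 Plated HCT116 p53-bla cells (4000/well) received compound after 5 h, then 16 h at 37C/5% CO2. CCF4-AM added, 2 h RT. Ratio of 460 to 530 nm emission taken as the p53 reporter signal.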

[8] = TOX21_p53_BLA_p3_viability: Viability Assessment in the Tox21 HCT-116 p53 Agonism Beta-lactamase Assay, Phase 3 (AID 2283593);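 note: cells exposed to compound for 16 h before reading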
Outline: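 Cellular ATP was quantified by CellTiter-Glo luminescence, read after 30 min at room temperature. Beforehand, HCT116 cells (4000/well) received compound 5 h post-seeding, 217-fold diluted from DMSO, then incubated 16 h at 37C.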

[9] = read-out: X-box binding protein 1 (XBP1), XBP1 (gene 7494); assay: LTEA_HepaRG_XBP1: Life Technologies and Expression Analysis (LTEA) Assay for X-box binding protein 1 (XBP1) using HepaRG (AID 2283540; active = hit-call score of the fitted dose curve at least 0.9, where 1 is the maximum; inactive = score below 0.9); conditions: mRNA level, 48 h; actives raise or lower the signal
Outline: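 Transcript levels of XBP1, measured by qRT-PCR and normalised to three housekeeping genes, were fitted bidirectionally relative to 0.5% DMSO controls. Human HepaRG cells received eight-point half-log dilutions from 100 uM for 48 h.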

[10] = ATG_XTT_Cytotoxicity: Cytotoxicity Assessment in the Attagene TRANS-FACTORIAL HepG2 Assay (AID 2283584)
Outline: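 Cells: human HepG2, transiently transfected with MRTU reporter constructs. Exposure 24 h. Readout: XTT, cell number. Baseline/neg ctrl DMSO; loss-of-signal scored.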

Measured: AC50

O=C(NC(=O)c1cc(F)c(F)cc1Cl)Nc1cc(F)ccc1N1CCC(C(=O)O)CC1
not listed: [9] | [10]
inactive: all other assays above

CC(C)(c1ccccc1)c1ccc(O)cc1
inactive: [2] | [3] | [4] | [9] | [10] | [6] | [7] | [8]
active: [1] 78.2 µM | [5] 76.7 µM | [6] 80.1 µM | [7] 74 µM

CN(C)c1nc(=O)n(C2CCCCC2)c(=O)n1C
inactive: [1] | [3] | [4] | [9] | [5]

NS(=O)(=O)C(F)(F)C(F)(F)C(F)(F)C(F)(F)C(F)(F)C(F)(F)C(F)(F)C(F)(F)F
inactive: [10] | [6] | [7]
active: [1] 7.4 µM | [2] 50 µM | [3] 10.1 µM | [4] 13.3 µM | [5] 31.4 µM | [8] 46.1 µM

Cc1cc2c3c(c1)C(c1ccccc1)=N[C@@H](NC(=O)c1ccncc1)C(=O)N3CC2
active: [1] 22.7 µM | [2] 50 µM | [3] 4.99 µM
inactive: [4] | [5] | [7]

C[C@]12CCC(=O)C=C1CC[C@@H]1[C@@H]2CC[C@@]2(C)[C@H]1CC[C@]2(C)O
inactive: [2] | [9] | [10] | [6] | [7] | [8]
active: [3] 10.9 µM | [4] 45.8 µM | [5] 74 µM | [7] 50.3 µM

c1cc2ccc3cccc4ccc(c1)c2c34
active: [3] 10.7 µM
inactive: all other assays above

ClC(Cl)=C(c1ccc(Cl)cc1)c1ccc(Cl)cc1
inactive: [2] | [4] | [9] | [5] | [10] | [6] | [7] | [8]
active: [3] 13.1 µM | [6] 55.6 µM | [7] 87.7 µM | [8] 58.4 µM

C=CC(N)=O
not listed: [9] | [10]
inactive: all other assays above

CC(C)(O)C(=O)Nc1ccc([N+](=O)[O-])c(C(F)(F)F)c1
inactive: [3] | [4] | [5] | [10] | [6] | [7] | [8]
active: [2] 0.0309 µM | [9] 0.0212 µM | [7] 69.3 µM

CCOC(=O)C(O)(c1ccc(Cl)cc1)c1ccc(Cl)cc1
active: [3] 67.4 µM | [6] 67.1 µM and 17.8 µM | [7] 63.8 µM and 32.9 µM | [8] 22 µM
inactive: [1] | [2] | [4] | [5] | [10] | [8]

C[C@]12CCC(=O)C=C1CC[C@@H]1[C@@H]2CC[C@]2(C)C(=O)CC[C@@H]12
active: [3] 13.1 µM
not listed: [1]
inactive: all other assays above

O=C(N[C@H]1CN2CCC1CC2)c1cc2ccoc2cn1
not listed: [10]
inactive: all other assays above

CCOP(=S)(OCC)SCSC(C)(C)C
not listed: [1] | [8]
inactive: all other assays above
